Laboratory results taken from ChEMBL document CHEMBL4513216, “Probing the Open Global Health Chemical Diversity Library for Multistage-Active Starting Points for Next-Generation Antimalarials” (ACS Infect Dis, 2020).
Hit rate of the full screen: of about 65,000 compounds, about 2,100 (3.2%) showed an effect of 50% or more. The median lay at about -52%. This excerpt belongs to a sample that is enriched for strong results.

The compounds below were run on Plasmodium falciparum (assay: Screen against P. falciparum Asexual Blood Stage (ABS), at 5uM). Conditions: tested at 5 uM.
Format: functional, Dd2

Which INHIBITION does the source give for `CN1CCC2(CCN(C(=O)c3cccnc3)C2)C1` (centres undefined) here?
Its INHIBITION is -11.5%.

How did the INHIBITION turn out when `O=C(c1ccc(F)c(Cl)c1)N1C[C@H]2CC[C@@H](C1)N(Cc1ccccc1)C2` was run?
Its INHIBITION is 74.1%.

With `O=C(c1cccnc1)N1C[C@H]2CC[C@@H](C1)N(Cc1ncc[nH]1)C2` as the compound, how does the INHIBITION read?
Its INHIBITION is -47.1%.

Which INHIBITION does the source give for `O=C(c1c[nH]c(=O)c(Cl)c1)N1C[C@H]2CC[C@@H](C1)N(CC1CCC1)C2` here?
Its INHIBITION is -110%.

Which INHIBITION does the source give for `CS(=O)(=O)CC1(CNc2ccc(C#N)c(C(F)(F)F)c2)CC1` here?
The INHIBITION was -27%.

`CCOc1ccc(CNCC(O)c2ccccc2)cc1Cl` (centres undefined) was tested. Which INHIBITION did it give?
Its INHIBITION is 89.4%.

Which INHIBITION does the source give for `CNc1nc(C)cc(NCc2cc(C)cc3c(C)c(C)[nH]c23)n1` here?
Its INHIBITION is 92.7%.

With `CNc1cc(C)nc(NCc2cc(C)cc3c(C)c(C)[nH]c23)n1` as the compound, how does the INHIBITION read?
The INHIBITION was 92%.

With `c1nc(N2CCOCC2)nc2c1COCC21CCN(CC2CC2)C1` (centres undefined) as the compound, how does the INHIBITION read?
Its INHIBITION is -12.1%.

How did the INHIBITION turn out when `CC(C)NC(=O)[C@H]1C[C@@H]2[C@@H](C1)OCCN2Cc1ccncc1` was run?
The INHIBITION was -82%.

Which INHIBITION does the source give for `COc1cccc(C2SCC(=O)Nc3ccsc32)c1OC` (centres undefined) here?
Its INHIBITION is -4.19%.

For `CN(C)CCN1CC2(CCCN(c3ncc(Cl)cc3F)C2)CCC1=O` (centres undefined), which INHIBITION is on record?
The INHIBITION was 82.8%.

How did the INHIBITION turn out when `O=C(Cc1ccsc1)N1C[C@@H]2OCCN(CC3CC3)[C@@H]2C1` was run?
The INHIBITION was -48%.

`Cc1ccc(N2CCN(C)c3ncccc3C2)nn1` was tested. Which INHIBITION did it give?
Its INHIBITION is -27.9%.

`O=C(C1CCC1)N1CCN(Cc2cccnc2)[C@H]2CS(=O)(=O)C[C@H]21` was tested. Which INHIBITION did it give?
Its INHIBITION is -17.6%.

For `COc1ccccc1C1SCC(=O)Nc2c1c(=O)[nH]n2C1CCCCC1` (centres undefined), which INHIBITION is on record?
The INHIBITION was -98.6%.

Which INHIBITION does the source give for `CCCN(CCN(C)C)C(=O)Cc1cn2ccsc2n1` here?
Its INHIBITION is -76.3%.

For `CN(C)CC(=O)N1CCC2(CCc3cc(-c4cccnc4)ccc32)CC1`, which INHIBITION is on record?
The INHIBITION was 80.1%.

For `CN(C)C(=O)CN1CCN(C(=O)Cc2csc(-c3ncccn3)n2)CC1`, which INHIBITION is on record?
Its INHIBITION is 6.7%.

`CCc1ncc(CN2C[C@@H]3CC[C@H]2CN(C(=O)C2CCC2)C3)cn1` was tested. Which INHIBITION did it give?
The INHIBITION was -85.5%.

Which INHIBITION does the source give for `CC(C)Nc1cc(-c2c[nH]nc2C2CCN(C(=O)C3CCC3)C2)ccn1` (centres undefined) here?
The INHIBITION was 83.7%.

For `Cn1c(=O)n(C)c2cc(C3SCC(=O)Nc4ccsc43)ccc21` (centres undefined), which INHIBITION is on record?
The INHIBITION was -86.5%.

With `Fc1cnc(N2CCOCC3(CCCNC3)C2)nc1` (centres undefined) as the compound, how does the INHIBITION read?
Its INHIBITION is -11.2%.

`CC(Cn1cccn1)NCc1csc(-c2ccsc2)n1` (centres undefined) was tested. Which INHIBITION did it give?
Its INHIBITION is -88.6%.

With `CCOc1ncccc1C(=O)N1CCN(C)C2(CCN(C)CC2)C1` as the compound, how does the INHIBITION read?
The INHIBITION was 10.3%.

`CCN1C[C@H]2[C@@H](C1)N(c1ncc(F)cn1)CC[C@H]2OC` was tested. Which INHIBITION did it give?
Its INHIBITION is 35.7%.

How did the INHIBITION turn out when `Cc1cc(CN2CC[C@H]3C(=O)N(c4ccsc4)CCO[C@H]3C2)no1` was run?
Its INHIBITION is -34.2%.

`Cc1ccc(N2CC[C@@H]3CN(Cc4c[nH]cn4)C[C@@H]3C2)nn1` was tested. Which INHIBITION did it give?
Its INHIBITION is -66.7%.

How did the INHIBITION turn out when `CCOC(C)c1noc(CN(C)C(=O)C2C(C)(C)C2(C)C)n1` (centres undefined) was run?
The INHIBITION was -124%.

With `CN1CCN(C(=O)Cc2csc(-c3ccsc3)n2)C(c2ccccc2)C1` (centres undefined) as the compound, how does the INHIBITION read?
Its INHIBITION is -7.38%.

`CO[C@@H]1CCN(c2ncc(F)cn2)[C@@H]2CN(CC3CC3)C[C@@H]21` was tested. Which INHIBITION did it give?
The INHIBITION was 6.1%.

`Cc1cccc(CN2CCCC[C@H]3CN(c4ncccn4)C[C@H]32)c1` was tested. Which INHIBITION did it give?
Its INHIBITION is -35.2%.

How did the INHIBITION turn out when `Fc1cccc(CN2C[C@@H]3CN(Cc4ccccn4)C[C@@H]3C2)c1` was run?
The INHIBITION was 89.4%.

Which INHIBITION does the source give for `Fc1cccnc1N1CCC2(CNCCC2(F)F)C1` (centres undefined) here?
Its INHIBITION is 47.8%.

For `CCc1ncc(CN2CCC3(CCCN(CC4CCC4)C3)C2)cn1` (centres undefined), which INHIBITION is on record?
Its INHIBITION is 8.28%.

For `Fc1cnc(N2CCCC3(CCN(Cc4nccs4)C3)C2)nc1` (centres undefined), which INHIBITION is on record?
The INHIBITION was 25.5%.

`Cc1noc(C)c1CN1C[C@@H]2CC(F)(F)C[C@@H]2C1` was tested. Which INHIBITION did it give?
The INHIBITION was -59.4%.

How did the INHIBITION turn out when `CC(C)NC(=O)[C@H]1CN(Cc2ccccc2)C[C@@H]1C(=O)c1ccccc1` was run?
Its INHIBITION is -90.6%.

With `COCCN1CCC2(COCc3cnc(N(C)C)nc32)C1` (centres undefined) as the compound, how does the INHIBITION read?
Its INHIBITION is -35.3%.

With `FC1(F)CCNCC12CCN(c1cccnc1)C2` (centres undefined) as the compound, how does the INHIBITION read?
The INHIBITION was 66.6%.

How did the INHIBITION turn out when `CC(C)n1ncc2c1NC(=O)CC21C(=O)Nc2c(Cl)ccc(Cl)c21` (centres undefined) was run?
Its INHIBITION is 83.5%.

How did the INHIBITION turn out when `Cc1cccc(CN2CC3C[C@]3(NC(=O)c3ccco3)C2)n1` (some centres undefined) was run?
Its INHIBITION is -83.2%.

With `Cc1cccc(CN2CCCC(O)(CNCc3ncccc3C)C2=O)c1` (centres undefined) as the compound, how does the INHIBITION read?
The INHIBITION was 82.1%.

How did the INHIBITION turn out when `CN1CCC2(COCc3cnc(-c4ccccc4)nc32)C1` (centres undefined) was run?
The INHIBITION was -45%.

How did the INHIBITION turn out when `CCC(C)Oc1ccc(CNCCc2c[nH]cn2)cc1Cl` (centres undefined) was run?
Its INHIBITION is 91.9%.

How did the INHIBITION turn out when `Cc1noc(CN2CC=C(c3c[nH]c4ncccc34)CC2)n1` was run?
Its INHIBITION is -31.2%.

For `CC(C)COc1ccc(C2SCC(=O)Nc3c2c(=O)[nH]n3C(C)C)cc1` (centres undefined), which INHIBITION is on record?
The INHIBITION was -35.2%.

How did the INHIBITION turn out when `CCC(C)CN1CCC(n2cc(C3CCCCC3)nn2)CC1` (centres undefined) was run?
Its INHIBITION is 77.1%.

`O=C(O)[C@@H]1CN(CC2CCC2)C[C@H]1c1ccc(F)cc1` was tested. Which INHIBITION did it give?
Its INHIBITION is -73.4%.

With `CCC1CCCCN1Cc1ncc(C(C)(C)C)o1` (centres undefined) as the compound, how does the INHIBITION read?
Its INHIBITION is 71.2%.

Which INHIBITION does the source give for `CN(C)CCN1CCCC12CCCN(C(=O)c1cccnc1)C2` (centres undefined) here?
Its INHIBITION is -10.1%.

How did the INHIBITION turn out when `COc1ccc2[nH]c(C[C@@H]3C[C@@H](C(C)C)[C@H](CN(C)C)C=C3C)nc2c1` was run?
Its INHIBITION is 78.9%.

How did the INHIBITION turn out when `Cc1nc(CN2CCCCC2Cn2cccn2)nc2ccccc12` (centres undefined) was run?
The INHIBITION was 70.4%.

How did the INHIBITION turn out when `Cc1cnn(CC2CCCN2Cc2cn3ccsc3n2)c1` (centres undefined) was run?
Its INHIBITION is 81.3%.
